This note sets out measurements from PubChem BioAssay (NCATS).

The target in experiment [1] is Vitamin D3 receptor (Homo sapiens) (UniProt P11473). Nature of the experiment: qHTS assay for small molecule antagonists of vitamin D receptor signaling (AID 588541).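 Note: receptor activated by calcitriol during compound treatment; % is set by controls: 0 for no effect and ±100 for the full control effect.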 To be noted: HEK293T VDR-UAS-bla, beta-lactamase ratio, antagonist mode; series mostly up to 76.7 µM. A digest of the protocol: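 Antagonist-mode beta-lactamase reporter assay: HEK293T VDR-UAS-bla cells were exposed to titrated compound alongside 1-alpha,25-dihydroxyvitamin D3 at 3 nM final for 16 h. Values were normalized to the 50 nM agonist control and DMSO basal, with IC50 and efficacy from Hill equation fits.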

In experiment [2] the target is Retinoic acid receptor RXR-alpha (Homo sapiens) (UniProt P19793). Nature of the experiment: qHTS assay for small molecule agonists of retinoid X receptor alpha signaling (AID 588544).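 Note: 0% = DMSO basal wells and 100% = reference agonist.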 To be noted: HEK293T RXRa-UAS-bla, beta-lactamase reporter, 18 h; series mostly up to 76.7 µM.
In experiment [3] the target is Thyroid hormone receptor beta (Homo sapiens) (UniProt P10828). Put plainly: qHTS assay for small molecule antagonists of thyroid hormone receptor beta signaling (AID 588547; active = well fitted inhibition curve with a large enough effect in the signal ratio, with a control signal flat, not every such curve was filed as active; the % refers to the signal ratio;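 note: cells stimulated with 0.4 nM T3 agonist during compound exposure; % is set by controls: 0 for no effect and ±100 for the full control effect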). To be noted: TR-UAS-bla HEK293, beta-lactamase ratio, antagonist mode, 18 h. Put shortly:
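Inhibition of T3-driven (0.4nM final) beta-lactamase reporter activity was measured over 0.59 nM to 92 uM compound after 18 h at 37 C. The cells were GripTite HEK293 TR-UAS-bla in charcoal/dextran-stripped serum, with CCF4 ratio read-out and IC50 from Hill fits.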

The nature of experiment [4]: qHTS assay for small molecule agonists of the antioxidant response element (ARE) signaling pathway (AID 651741; active = well fitted activation curve with a large enough effect in the signal ratio; the % refers to the signal ratio; note: potency is the fitted concentration of half-maximal effect; for activation: % of control where 0% means no effect). Particulars: HepG2 ARE-bla reporter, beta-lactamase FRET ratio, 16 h; series mostly up to 96 µM. Put shortly: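 Agonist activity is measured as ARE-driven beta-lactamase expression in a stable HepG2 reporter line, using 16 h compound treatment at 37 C and a FRET substrate fluorescence readout after 2 h.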

Experiment [5] deals with Peroxisome proliferator-activated receptor delta (Homo sapiens) (UniProt Q03181). Nature of the experiment: qHTS assay for small molecule antagonists of peroxisome proliferator-activated receptor delta signaling (AID 588535; active = well fitted inhibition curve with a large enough effect in the signal ratio, with a control signal flat, not every such curve was filed as active; the % refers to the signal ratio). Particulars: HEK293T PPARd-UAS-bla, beta-lactamase FRET ratio, 18 h; series mostly up to 76.7 µM. Put shortly:
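Antagonist-mode qHTS using GeneBLAzer PPAR-delta-UAS-bla HEK293T cells; compound exposure 18 hrs at 37 C over a titration. Ratiometric CCF4 fluorescence at 460/530 nm; concentration-response points fitted to the Hill equation.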

The nature of experiment [6]: qHTS for Inhibitors of the vitamin D receptor (VDR): Hit Validation using a Texas Red Assay (AID 602201; active = well fitted curve in the direction sought with a large enough effect; note: potency is the fitted concentration of half-maximal effect). Particulars: VDR coregulator binding, Texas Red fluorescence polarization, agonist-bound VDR ligand-binding domain; series mostly up to 57.1 µM. A digest of the protocol:
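After a 2-hour room-temperature incubation, polarization of Texas-Red emission was read (Ex 595 nm/Em 615 nm). Final mix contained 7 nM Texas Red, 1.5 uM VDR-LBD and LG19078.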

Inconclusive results are not listed. Values without a mark were called inactive. Active and inactive are the calls of the source. Unless noted, calls come from the whole dose curve.

Sequence of Peroxisome proliferator-activated receptor delta (Homo sapiens) (Q03181 whole entry, looked up): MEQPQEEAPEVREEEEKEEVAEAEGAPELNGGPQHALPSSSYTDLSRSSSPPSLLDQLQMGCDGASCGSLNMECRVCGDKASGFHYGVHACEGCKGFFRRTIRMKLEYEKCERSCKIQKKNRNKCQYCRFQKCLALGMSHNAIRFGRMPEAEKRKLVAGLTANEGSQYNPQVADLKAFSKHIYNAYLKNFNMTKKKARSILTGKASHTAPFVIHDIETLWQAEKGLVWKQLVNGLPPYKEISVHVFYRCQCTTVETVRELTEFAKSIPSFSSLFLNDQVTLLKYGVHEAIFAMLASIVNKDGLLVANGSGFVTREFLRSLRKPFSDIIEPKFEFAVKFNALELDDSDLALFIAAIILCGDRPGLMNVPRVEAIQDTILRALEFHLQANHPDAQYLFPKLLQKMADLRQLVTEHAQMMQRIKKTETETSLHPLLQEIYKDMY
Sequence of Thyroid hormone receptor beta (Homo sapiens) (P10828 whole entry, looked up): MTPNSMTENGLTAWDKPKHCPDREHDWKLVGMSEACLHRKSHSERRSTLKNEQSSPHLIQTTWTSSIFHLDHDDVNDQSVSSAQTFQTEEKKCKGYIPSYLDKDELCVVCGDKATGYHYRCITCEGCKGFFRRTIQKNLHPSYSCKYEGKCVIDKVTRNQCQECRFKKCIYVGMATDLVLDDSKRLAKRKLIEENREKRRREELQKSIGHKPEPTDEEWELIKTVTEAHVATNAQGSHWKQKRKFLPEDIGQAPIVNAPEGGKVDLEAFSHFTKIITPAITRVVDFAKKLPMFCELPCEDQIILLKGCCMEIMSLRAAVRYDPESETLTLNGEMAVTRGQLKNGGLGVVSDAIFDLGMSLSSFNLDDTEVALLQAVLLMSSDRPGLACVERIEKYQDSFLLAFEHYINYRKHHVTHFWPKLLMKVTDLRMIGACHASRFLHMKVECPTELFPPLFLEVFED
Sequence of Vitamin D3 receptor (Homo sapiens) (P11473 whole entry, looked up): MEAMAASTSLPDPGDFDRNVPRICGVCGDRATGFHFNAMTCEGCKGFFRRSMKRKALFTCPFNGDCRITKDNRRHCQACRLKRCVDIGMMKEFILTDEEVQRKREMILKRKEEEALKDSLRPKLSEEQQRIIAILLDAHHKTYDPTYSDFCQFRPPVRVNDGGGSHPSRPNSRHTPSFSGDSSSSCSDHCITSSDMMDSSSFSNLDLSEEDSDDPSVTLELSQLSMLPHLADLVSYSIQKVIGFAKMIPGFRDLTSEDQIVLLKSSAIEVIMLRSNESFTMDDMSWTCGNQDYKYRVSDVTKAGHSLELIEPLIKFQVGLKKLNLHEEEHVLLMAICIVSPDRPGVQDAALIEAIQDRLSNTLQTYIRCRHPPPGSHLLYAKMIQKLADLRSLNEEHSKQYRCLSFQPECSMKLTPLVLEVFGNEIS
Sequence of Retinoic acid receptor RXR-alpha (Homo sapiens) (P19793 whole entry, looked up): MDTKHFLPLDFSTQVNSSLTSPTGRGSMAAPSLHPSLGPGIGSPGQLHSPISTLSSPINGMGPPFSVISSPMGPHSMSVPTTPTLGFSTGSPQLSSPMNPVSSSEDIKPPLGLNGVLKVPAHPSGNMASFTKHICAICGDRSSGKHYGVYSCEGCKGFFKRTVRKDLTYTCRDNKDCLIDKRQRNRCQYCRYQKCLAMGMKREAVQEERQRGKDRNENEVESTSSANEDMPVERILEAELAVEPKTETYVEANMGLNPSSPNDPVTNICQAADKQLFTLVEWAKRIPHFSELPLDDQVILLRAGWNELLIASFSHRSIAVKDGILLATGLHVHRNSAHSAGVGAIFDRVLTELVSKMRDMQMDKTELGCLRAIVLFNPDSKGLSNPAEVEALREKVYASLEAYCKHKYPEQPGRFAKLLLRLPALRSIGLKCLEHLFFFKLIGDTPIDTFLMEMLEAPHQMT

Consider `CCCCC(CC)COC(=O)CS` (configuration not stated), for which the Potency entry in experiment [1] and in experiment [2] was “inactive” in each case. Moreover, the activity change % (negative = inhibition) in experiment [3] is 1.03%.
As for `Cc1cc(Cc2cc(C)cc(C(C)(C)C)c2O)c(O)c(C(C)(C)C)c1`, the Potency in experiment [4] was 48.6 µM (active).
`CCN(Cc1c(F)cccc1Cl)c1c([N+](=O)[O-])cc(C(F)(F)F)cc1[N+](=O)[O-]`: the Potency result in experiment [5] and in experiment [1] was “inactive” in each case. Besides, the activity change % (negative = inhibition) in experiment [3] is -17.5%.
Consider `CCCCCCCCCCCCCCCC`, for which the Potency result in experiment [5] and in experiment [2] was “inactive” each time. The activity change % (negative = inhibition) in experiment [3] was -0.344%.
In the case of `O=C(O)c1cc(O)c2ccccc2c1O`, in experiment [4], the Potency is 7.7 µM (active).
Consider `Cc1nn(C)c(Oc2ccccc2)c1/C=N/OCc1ccc(C(=O)OC(C)(C)C)cc1`, for which the Potency result in experiment [2] is “inactive”. In addition, in experiment [3], the activity change % (negative = inhibition) is -18.8%.
`OCCOCCOCCOCCOCCO`: the Potency entry in experiment [5], in experiment [1], in experiment [2] and in experiment [4] was “inactive” in each case. Moreover, the activity change % (negative = inhibition) in experiment [3] was -16.4%.
In the case of `O=C=NC1CCC(CC2CCC(N=C=O)CC2)CC1` (configuration not stated), the Potency entry in experiment [5], in experiment [1], in experiment [2] and in experiment [4] was “inactive” each time.
For the compound `Clc1nc(Cl)c(Cl)c(Cl)c1Cl`, the Potency result in experiment [5], in experiment [1] and in experiment [2] was “inactive” each time. Besides, the activity change % (negative = inhibition) in experiment [3] was -13.1%. For the same compound, the Potency in experiment [4] was 17.2 µM (active).
`O=[N+]([O-])c1ccc(O)cc1C(F)(F)F`: the Potency entry in experiment [5] is “inactive”. In addition, in experiment [4], the Potency is 34.4 µM (active).
As for `C=C(C)C(=O)OCCC[Si](Cl)(Cl)Cl`, the Potency entry in experiment [5] and in experiment [1] was “inactive” in each case.
Regarding `O=c1oc(=O)c2cc3c(=O)oc(=O)c3cc12`, the Potency entry in experiment [5], in experiment [1] and in experiment [4] was “inactive” in each case.
Turning to `C[C@]12CC[C@@H]3c4ccc(O)cc4CC[C@H]3[C@@H]1CC[C@H]2O`, the Potency result in experiment [1] and in experiment [4] was “inactive” in each case. The activity change % (negative = inhibition) in experiment [3] was -9.59%.
In the case of `Brc1ccc(Oc2ccc(Br)cc2)cc1`, the Potency entry in experiment [5], in experiment [1] and in experiment [4] was “inactive” throughout.
On to `S=C(S)NCCNC(=S)S`, for which the activity change % (negative = inhibition) in experiment [3] is -7.47%.
For the compound `CCNc1nc(N)nc(Cl)n1`, the Potency entry in experiment [5], in experiment [2] and in experiment [4] was “inactive” in each case. Moreover, the activity change % (negative = inhibition) in experiment [3] was -8.97%.
In the case of `CCNc1nc(NC(C)CC)nc(OC)n1` (configuration not stated), the Potency result in experiment [1], in experiment [2] and in experiment [4] was “inactive” in each case.
As for `COC(=O)c1ccc(I)cc1S(=O)(=O)NC(=O)Nc1nc(C)nc(OC)n1`, the Potency entry in experiment [2] and in experiment [4] was “inactive” throughout. Besides, in experiment [3], the activity change % (negative = inhibition) is -17%.
Regarding `C=C(C)C(=O)OCCOCCOCCOC(=O)C(=C)C`, the Potency result in experiment [1], in experiment [2] and in experiment [4] was “inactive” throughout. Further, in experiment [3], the activity change % (negative = inhibition) is -12.3%.
For `CS(=O)(=O)c1ccc(Cl)cc1`, the Potency result in experiment [5], in experiment [1] and in experiment [4] was “inactive” throughout. In experiment [3], the activity change % (negative = inhibition) is -10.2%.
Regarding `Nc1ccc(Nc2ccccc2)cc1`, the Potency in experiment [4] is 30.6 µM (active).
On the same count and under the same terms, the result for `c1cc2ccc3ccc4ccc5cccc6c(c1)c2c3c4c56` reads 21.7 µM (active).
Consider `O=C1/C(=C/c2cccnc2)CCC/C1=C\c1cccnc1`, for which the Potency in experiment [6] is 31.6 µM (active).
